Test results from PubChem BioAssay.
Active and inactive are the calls of the source.

Legend:
[1] = tested on: Plasmodium falciparum Sir2 (PF13_0152, Sir2A); experiment: pfSir2 binders on small-molecule microarrays, primary screen, biochemical, small-molecule microarray, 635 nm fluorescence (AID 1098); conditions: small-molecule microarray binding, fluorescence 635 nm; higher = more signal;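 also: score merges spot fluorescence intensity with its signal-to-noise ratio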
[2] = small-molecule microarray binders of probe aDKK1, primary screen, biochemical, biotinylated probe, 635/667 nm fluorescence (AID 1099); conditions: higher = more signal;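 also: score merges 667nm spot fluorescence with signal to noise across triplicate slides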
[3] = small-molecule microarray binders of probe aCHRDL2, primary screen, biochemical, biotinylated probe, 635/667 nm fluorescence (AID 1100); conditions: higher = more signal
[4] = splicing luciferase reporter signal modulators, primary screen, spliceosome inhibition project, cell-based, HEK293, splice +/- reporter (AID 1101); conditions: luminescence, 24 h, higher = more signal, called active from +8 up or from −8 down;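 also: HEK293 cells carrying a splicing-competent luciferase reporter gene; test concentration not given here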
[5] = target: Fibroblast growth factor 10 (Homo sapiens) (UniProt O15520); experiment: FGF10 binders on small-molecule microarrays, primary screen, biochemical, small-molecule microarray, 635 nm fluorescence (AID 1102); conditions: FGF10 binding, fluorescence 635 nm, higher = more signal
[6] = tested on: glycogen synthase kinase-3 (GSK3A per assay name; protocol says GSK3B); experiment: GSK3 binders on small-molecule microarrays, primary screen, biochemical, small-molecule microarray, 635 nm fluorescence, GSK3A (AID 1103); conditions: small-molecule microarray binding, fluorescence 635 nm; higher = more signal; also: the record names both GSK3A and GSK3B
[7] = target: Epidermal growth factor receptor (Homo sapiens) (UniProt P00533); experiment: EGFR binders on small-molecule microarrays, primary screen, biochemical, small-molecule microarray, 635 nm fluorescence (AID 1104); conditions: EGFR binding, higher = more signal;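 also: score merges 667 nm emission intensity with spot signal to noise over triplicate slides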
[8] = target: Follistatin-related protein 3 (Homo sapiens) (UniProt O95633); experiment: FSTL3 binders on small-molecule microarrays, primary screen, biochemical, small-molecule microarray, 635 nm fluorescence (AID 1105); conditions: FSTL3 binding, higher = more signal;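 also: score merges emission near 667 nm and signal to noise per printed spot across three slides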
[9] = target: Dickkopf-related protein 1 (Homo sapiens) (UniProt O94907); experiment: DKK1 binders on small-molecule microarrays, primary screen, biochemical, small-molecule microarray, 635 nm fluorescence scan (AID 1106); conditions: DKK1 binding, higher = more signal;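 also: score merges emission near 667 nm with signal to noise over three replicate slides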
[10] = tested on: Inhibin beta A chain (activin A); experiment: INHBA (activin A) binders on microarrays, primary screen, biochemical, small-molecule microarray, 635 nm fluorescence scan (AID 1107); conditions: small-molecule microarray binding, higher = more signal;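 also: mouse activin A protein probed at 4.33 µg/mL on printed slides; score merges bound-protein fluorescence near 667 nm with spot signal-to-noise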
[11] = tested on: Human papillomavirus type 1a protein E7 (residues 44-93); experiment: HPV1a E7 fragment binders on microarrays, primary screen, biochemical, small-molecule microarray, residues 44-93, 635 nm fluorescence (AID 1108); conditions: small-molecule microarray binding, fluorescence 635 nm; higher = more signal;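 also: E7 fragment applied at 1 µg/mL in TBST for 1 h at 4 C; score combines spot fluorescence with its signal to noise ratio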
[12] = modulators of HCV replicon luciferase signal, primary screen, HCV replication inhibitor project, Huh7 cells, luciferase reporter (AID 1109); conditions: 48 h, higher = more signal;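 also: huh7 hepatoma cells harbouring a luciferase neomycin HCV replicon reporter; luciferase luminescence as measure of HCV replicon replication; test concentration not given here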
[13] = target: Left-right determination factor 2 (Homo sapiens) (UniProt O00292); experiment: LEFTY2 binders on small-molecule microarrays, primary screen, biochemical, small-molecule microarray, 635 nm fluorescence scan (AID 1110); conditions: LEFTY2 binding, higher = more signal
[14] = target: Calmodulin-1 (Homo sapiens) (UniProt P0DP23); experiment: CALM1 binders on microarrays, EGTA buffer, profiling panel, biochemical, small-molecule microarray, Cy5-labelled CALM1 (AID 1111); conditions: Cy5-CALM1 binding fluorescence, higher = more signal;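 also: labelled calmodulin applied in Tris saline Tween buffer holding calcium plus EGTA and DTT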
[15] = target: Calmodulin-1 (Homo sapiens) (UniProt P0DP23); experiment: calcium-bound CALM1 binders on microarrays, profiling panel, artefact control for SMM control-protein annotation, biochemical, small-molecule microarray, Cy5-labelled CALM1, plus calcium (AID 1112); conditions: Cy5-CALM1 binding fluorescence, higher = more signal;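 also: score merges spot fluorescence with signal to noise from triplicate slides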
[16] = small-molecule microarray binders of probe aWnt5a, primary screen, biochemical, biotinylated probe, 635/667 nm fluorescence (AID 1113); conditions: higher = more signal;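 also: score merges 667 nm fluorescence intensity with signal-to-noise per printed feature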
[17] = small-molecule microarray binders of probe aShh, primary screen, biochemical, biotinylated probe, 635/667 nm fluorescence (AID 1114); conditions: higher = more signal;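 also: probe is biotin-labelled aShh protein from a stem cell growth factor screen; measures binding of labelled protein to compounds printed on the slide; score merges feature fluorescence at 667 nm with signal-to-noise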
[18] = small-molecule microarray binders of probe aNog, primary screen, biochemical, biotinylated probe, 635/667 nm fluorescence (AID 1115); conditions: higher = more signal;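 also: probe is biotinylated aNog protein used at 0.15 µg/mL for 1 h at 4 C; z-score combines 667 nm fluorescence of each spot with its signal to noise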
[19] = target: Torsin-1A-interacting protein 1 (Homo sapiens) (UniProt Q5JTV8); experiment: LAP1 binders from COS7 cell lysate, primary screen, small-molecule microarray, 635/667 nm fluorescence (AID 1116); conditions: COS7-hLAP1 lysate binding, 635 nm fluorescence, higher = more signal
[20] = target: Alpha-bungarotoxin (Bungarus multicinctus) (UniProt P60615); experiment: alpha-bungarotoxin binders on microarray, profiling panel, artefact control for SMM control protein annotation, biochemical, small-molecule microarray, Alexa647 label, 635/667 nm fluorescence (AID 1117); conditions: alpha-BTX-A647 binding fluorescence, higher = more signal
Chain of Alpha-bungarotoxin (Bungarus multicinctus) (P60615 whole entry, looked up): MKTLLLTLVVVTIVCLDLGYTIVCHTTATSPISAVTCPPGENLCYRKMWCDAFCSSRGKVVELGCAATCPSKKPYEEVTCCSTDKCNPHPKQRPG

Chain of Fibroblast growth factor 10 (Homo sapiens) (O15520 whole entry, looked up): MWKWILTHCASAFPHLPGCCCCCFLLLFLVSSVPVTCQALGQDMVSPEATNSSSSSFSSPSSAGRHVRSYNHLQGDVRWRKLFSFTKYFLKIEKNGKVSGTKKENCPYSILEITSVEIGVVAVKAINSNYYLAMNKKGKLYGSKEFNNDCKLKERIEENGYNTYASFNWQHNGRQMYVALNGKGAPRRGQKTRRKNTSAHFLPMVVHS
Chain of Torsin-1A-interacting protein 1 (Homo sapiens) (Q5JTV8 whole entry, looked up): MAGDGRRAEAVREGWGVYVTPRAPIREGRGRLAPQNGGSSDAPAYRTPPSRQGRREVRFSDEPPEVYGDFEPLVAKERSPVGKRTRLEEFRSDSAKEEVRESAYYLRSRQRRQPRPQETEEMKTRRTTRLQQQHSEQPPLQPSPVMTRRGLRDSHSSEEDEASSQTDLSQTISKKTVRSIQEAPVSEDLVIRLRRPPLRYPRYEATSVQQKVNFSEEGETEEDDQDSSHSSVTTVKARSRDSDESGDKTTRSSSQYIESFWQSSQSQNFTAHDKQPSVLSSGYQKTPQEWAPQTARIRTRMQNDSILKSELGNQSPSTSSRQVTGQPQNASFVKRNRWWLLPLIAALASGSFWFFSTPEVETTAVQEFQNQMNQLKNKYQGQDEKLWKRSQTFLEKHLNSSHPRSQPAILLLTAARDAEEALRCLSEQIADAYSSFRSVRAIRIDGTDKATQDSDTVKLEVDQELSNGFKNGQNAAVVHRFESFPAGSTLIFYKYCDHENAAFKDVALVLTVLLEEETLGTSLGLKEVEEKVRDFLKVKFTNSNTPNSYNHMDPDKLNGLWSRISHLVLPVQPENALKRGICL
Chain of Follistatin-related protein 3 (Homo sapiens) (O95633 whole entry, looked up): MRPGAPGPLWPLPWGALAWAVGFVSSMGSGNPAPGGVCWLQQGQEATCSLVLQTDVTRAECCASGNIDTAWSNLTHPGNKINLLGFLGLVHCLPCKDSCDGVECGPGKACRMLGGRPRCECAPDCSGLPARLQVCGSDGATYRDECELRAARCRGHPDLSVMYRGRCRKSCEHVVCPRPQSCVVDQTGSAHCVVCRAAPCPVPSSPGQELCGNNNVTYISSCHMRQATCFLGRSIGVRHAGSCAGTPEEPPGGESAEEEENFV
Chain of Left-right determination factor 2 (Homo sapiens) (O00292 whole entry, looked up): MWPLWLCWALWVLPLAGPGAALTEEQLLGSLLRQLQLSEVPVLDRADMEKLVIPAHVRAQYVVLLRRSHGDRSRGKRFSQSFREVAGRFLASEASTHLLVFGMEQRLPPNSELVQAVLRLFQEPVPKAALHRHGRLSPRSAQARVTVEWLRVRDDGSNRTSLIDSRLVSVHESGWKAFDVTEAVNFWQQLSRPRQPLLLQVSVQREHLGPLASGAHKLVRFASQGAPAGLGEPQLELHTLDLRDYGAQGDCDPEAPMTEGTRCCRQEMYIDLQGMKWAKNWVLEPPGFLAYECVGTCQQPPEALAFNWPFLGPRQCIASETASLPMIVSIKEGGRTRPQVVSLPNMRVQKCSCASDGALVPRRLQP
Chain of Dickkopf-related protein 1 (Homo sapiens) (O94907 whole entry, looked up): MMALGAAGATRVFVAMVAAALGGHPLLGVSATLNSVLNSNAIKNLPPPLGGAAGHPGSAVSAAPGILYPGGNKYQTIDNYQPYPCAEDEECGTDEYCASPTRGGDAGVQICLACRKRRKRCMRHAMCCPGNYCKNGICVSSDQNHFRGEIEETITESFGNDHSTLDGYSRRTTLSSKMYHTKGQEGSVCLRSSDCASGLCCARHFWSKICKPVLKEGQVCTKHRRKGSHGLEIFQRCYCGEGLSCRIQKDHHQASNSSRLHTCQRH
Chain of Epidermal growth factor receptor (Homo sapiens) (P00533 whole entry, looked up): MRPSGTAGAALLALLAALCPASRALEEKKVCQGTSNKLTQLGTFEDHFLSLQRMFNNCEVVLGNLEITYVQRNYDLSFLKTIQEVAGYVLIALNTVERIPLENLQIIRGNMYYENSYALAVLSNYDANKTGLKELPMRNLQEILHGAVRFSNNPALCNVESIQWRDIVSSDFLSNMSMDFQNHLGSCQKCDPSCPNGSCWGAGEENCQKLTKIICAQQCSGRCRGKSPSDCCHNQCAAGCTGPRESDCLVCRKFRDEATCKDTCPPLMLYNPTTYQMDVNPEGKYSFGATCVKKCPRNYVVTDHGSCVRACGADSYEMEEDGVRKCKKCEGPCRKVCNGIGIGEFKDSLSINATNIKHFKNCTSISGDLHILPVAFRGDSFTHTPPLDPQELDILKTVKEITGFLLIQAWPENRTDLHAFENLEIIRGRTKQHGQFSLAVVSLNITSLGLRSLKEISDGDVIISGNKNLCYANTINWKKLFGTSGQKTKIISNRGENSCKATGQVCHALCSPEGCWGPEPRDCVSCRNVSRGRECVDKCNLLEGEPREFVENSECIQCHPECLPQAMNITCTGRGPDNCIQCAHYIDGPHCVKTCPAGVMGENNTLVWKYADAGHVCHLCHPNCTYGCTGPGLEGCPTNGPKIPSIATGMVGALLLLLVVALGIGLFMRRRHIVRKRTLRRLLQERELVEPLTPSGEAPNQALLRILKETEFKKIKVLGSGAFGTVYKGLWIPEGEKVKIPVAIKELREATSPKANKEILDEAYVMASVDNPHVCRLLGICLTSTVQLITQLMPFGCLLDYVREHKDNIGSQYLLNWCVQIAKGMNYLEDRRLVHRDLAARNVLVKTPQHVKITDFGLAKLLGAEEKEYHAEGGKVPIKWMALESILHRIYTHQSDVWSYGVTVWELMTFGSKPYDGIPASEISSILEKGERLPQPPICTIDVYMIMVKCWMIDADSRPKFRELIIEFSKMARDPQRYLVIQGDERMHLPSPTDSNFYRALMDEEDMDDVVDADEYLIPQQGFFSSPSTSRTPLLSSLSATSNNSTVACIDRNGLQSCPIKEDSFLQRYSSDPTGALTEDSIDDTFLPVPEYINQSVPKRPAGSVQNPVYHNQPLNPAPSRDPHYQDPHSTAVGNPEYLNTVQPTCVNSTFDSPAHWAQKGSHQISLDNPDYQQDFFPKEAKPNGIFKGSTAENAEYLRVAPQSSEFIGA

SMILES	composite z-score [1]	composite z-score [2]	composite z-score [3]	z-score [4]	composite z-score [5]	composite z-score [6]	composite z-score [7]	composite z-score [8]	composite z-score [9]	composite z-score [10]	composite z-score [11]	z-score [12]	composite z-score [13]	composite z-score [14]	composite z-score [15]	composite z-score [16]	composite z-score [17]	composite z-score [18]	composite z-score [19]	composite z-score [20]
C=CCC(OC(C)=O)[C@@H]1[C@@H](N(Cc2ccc(-c3ccccc3)cc2)C(=O)c2ccc(-c3ccccc3)cc2)c2cc(OCCCO)ccc2N1C(=O)Cc1ccc2ccccc2c1 (stereo not given in full)	-0.316	-0.108	0.336	-0.412 (inactive)	-0.133	-0.0682	0.0825	0.394	0.0989	1.11	0.422	-0.4	0.0959	0.436	0.704	-0.0566	-0.345	0.221	0.359	0.0054
O[C@@H](Cc1ccccc1)[C@H]1C2C=CCCC=C2CN1Cc1cccc(Cl)c1 (stereo not given in full)	0.77	-0.0422	-0.284	-0.381 (inactive)	0.9	1.08	0.231	1.24	0.496	0.296	1.1	-1.42	0.702	0.0101	-0.2	-0.0721	-0.138	0.277	0.761	1.36
CC(C)OC(=O)C=C1C[C@@H](c2ccccn2)O[C@@H](c2ccccn2)O1	-0.152	-0.778	-1.68	1.08 (inactive)	0.627	0.201	0.891	1.1	1.47	1.21	-0.0187	-0.884	1.05	-1.38	-0.98	-0.0607	0.489	-0.457	0.429	0.6
CCCCCCc1nc(-c2cc(C)c(OC)c(C)c2)cc2c1[Si](C(C)C)(C(C)C)OC2	-0.218	-0.12	-0.0937	-2.3 (inactive)	-0.0932	0.194	-0.314	-0.105	-0.0304	0.641	0.0047	0.777	-0.21	-0.268	-0.256	-0.124	-0.273	-0.244	-0.359	0.19
CC(C)[Si](C#Cc1ccc(Oc2ccccc2)cc1)(O[Si](C#Cc1ccc(Oc2ccccc2)cc1)(C(C)C)C(C)C)C(C)C	1.11	0.112	-0.504	-0.226 (inactive)	1.37	0.478	0.0408	0.394	0.687	-0.294	0.328	0.651	0.567	-0.185	0.307	0.0561	-0.0337	-0.12	0.0811	0.262
CCCCCN1CC=CC23O[C@@H]4/C=C\CCC(C)OC(=O)C4[C@H]2C(=O)N(C(C)CO)[C@@H]3C1=O (stereo not given in full)	-0.472	-0.225	-0.327	0.304 (inactive)	0.171	0.0131	-0.601	-0.0103	-0.23	0.908	0.67	-0.862	-0.441	-0.213	-1.04	-0.175	-0.282	-0.17	-0.537	-0.453
O=C1OCCC/C=C\[C@H]2OC34C=CCN(Cc5ccccc5)C(=O)[C@H]3N(CCCO)C(=O)[C@@H]4C12 (stereo not given in full)	1.26	-0.0379	0.794	0.422 (inactive)	-0.967	-0.972	-1.55	-1.57	-1.66	-0.583	0.0636	-0.779	-2.09	-0.537	0.464	-0.178	-0.16	-0.244	1.82	-0.972
O=C1C2C=CC(C(O)c3cc(C(F)(F)F)cc(C(F)(F)F)c3)N(n3cnnc3)C2C(=O)N1Cc1ccccc1 (stereo not given)	0.716	-0.0958	0.531	-0.27 (inactive)	-0.409	-0.261	-0.165	-0.103	-1.17	-0.301	1.11	-0.418	-0.63	0.538	-0.374	-0.0161	0.14	0.705	-0.133	-0.0735
C=CCN1C(=O)[C@]2(O[C@H](CCn3cc([C@H](O)c4ccccc4)nn3)[C@@H]([Si](C)(C)c3ccc(OC)cc3)[C@@H]2C)c2cc(N3CCC3=O)ccc21	1.48	-0.29	0.224	-0.619 (inactive)	0.864	0.169	0.0043	0.306	0.815	0.619	1.34	-3.08	0.152	0.439	-0.022	-0.0685	0.0253	0.328	0.549	1.07
O=C1C[C@@](C(=O)NCCN2CCOCC2)(c2ccc([N+](=O)[O-])cc2)[C@@H](c2ccc(CO)cc2I)N1CC12CC3CC(CC(C3)C1)C2	1.29	-0.174	0.283	-3.38 (inactive)	1.33	1.3	0.545	1.03	0.324	-0.0038	1.45	-3.49	0.462	0.76	-0.581	-0.034	-0.0146	-0.388	1.17	1.48
COc1cc2c(cc1OC)CN(C(=O)[C@H]1[C@@H]3C(=O)O[C@@H](c4ccccc4)[C@@H](c4ccccc4)N3[C@@H](c3ccc(O)cc3)[C@]13C(=O)Nc1ccc(C#CCCO)cc13)CC2	0.957	0.0325	0.481	0.0673 (inactive)	0.398	0.0837	-0.0179	0.249	-0.0546	0.224	1.4	-0.838	-0.0265	0.382	0.0412	-0.0403	-0.0553	-0.472	0.469	1.04
